# Screening results deposited in PubChem BioAssay by The Scripps Research Institute Molecular Screening Center.
# A selection: hits, their analogues and other compounds. The true share with any hit is near 4.1%.
# DAX1 inh-1: NR0B1 (DAX1) inhibition | P51843 | HEK293 Gal4-DAX1 luciferase reporter, luminescence | inhibition, % at 6.75 µM | 0.99% of 340,000 active | AID 504766;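 active means inhibition above the mean over all tested compounds plus 3 SD, cut at about 4.2% in these data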;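 further: 0% = DAX1-transfected cells with DMSO and 100% = empty-vector control cells with DMSO; inhibition shows as a rise in luminescence from relieved DAX1 repression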
# Target sequence (P51843 207-470 limits assumed): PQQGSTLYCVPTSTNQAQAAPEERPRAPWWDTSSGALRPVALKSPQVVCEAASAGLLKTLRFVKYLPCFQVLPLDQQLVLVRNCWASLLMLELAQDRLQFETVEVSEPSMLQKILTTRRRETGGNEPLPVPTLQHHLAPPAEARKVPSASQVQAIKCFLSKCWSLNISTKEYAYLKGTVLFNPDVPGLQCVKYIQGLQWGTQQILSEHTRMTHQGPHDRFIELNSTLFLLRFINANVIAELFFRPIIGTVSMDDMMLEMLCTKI
# hcDAF-12 act: activates DAF-12 receptor from parasite H. contortus; HEK293 hcDAF-12 lit1-tk-luc reporter, luminescence; 0% DMSO, 100% Δ7-dafachronic acid; activation, % at 6.8 µM; 1.4% of 370,000 active; AID 652067;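 active means activation above the mean of all tested compounds plus 3 SD, cut at about 5.5% in these data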;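 further: 100% = response to 3 µM Δ7-dafachronic acid high control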
# ssDAF12 agonist: S. stercoralis DAF-12 activation, primary screen; HEK293 ssDAF-12/GRIP1 lit1-tk-luc reporter, luminescence; % of 3 µM dafachronic acid response; activation, % at 6.8 µM; 1% of 370,000 active; AID 652126;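 active means activation above the mean over all tested compounds plus 3 SD, cut at about 0.9% in these data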;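 further: 0% = DMSO-only wells and 100% = 3 µM delta7-dafachronic acid wells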
# hgDAF-12 ag: activates the H. glycines DAF-12 receptor ligand-binding domain; HEK293 GAL4-hgDAF12 UAS-luciferase reporter, agonist luminescence; normalized to butyrate control; activation, % at 6.8 µM; 1.8% of 370,000 active;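 active means activation above a cutoff set at the mean of all screened compounds plus 3 SD, cut at about 10% in these data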;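 further: 0% = DMSO wells and 100% = sodium butyrate wells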
# DAX1 inh-2: blocks DAX1 repression of SF-1 activated StAR promoter | HEK293T StAR-luciferase reporter, SF-1/DAX-1 repression relief | inhibition, % at 6.8 µM | 1.1% of 370,000 active | AID 652010;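 active means inhibition above the mean over all tested compounds plus 3 SD, cut at about 3.6% in these data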;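 further: 0% = DAX-1 cells with DMSO and 100% = cells lacking DAX-1 with DMSO; higher inhibition means more luminescence from relief of DAX-1 repression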
# Starred values were filed as active, the others as inactive; x = no result shown.
SMILES,DAX1 inh-1,hcDAF-12 act,ssDAF12 agonist,hgDAF-12 ag,DAX1 inh-2
NC1=NN=C(c2ccc3c(c2)OCCO3)CS1,-1,3,-1,13*,4.5*
O=C(COc1ccc(Cl)cc1Cl)Nc1ccc(C(=O)Nc2ccccc2C(=O)O)cc1,0,2,0,0,4.3*
Clc1ccc(-c2nc3c4ccccc4ccn3c2Cc2cccc(Cl)c2)cc1,x,5.9*,1,7,1
COc1ccc(-c2ccc(/C=N/N3C(=O)C4C5C=CC(C6CC56)C4C3=O)o2)c([N+](=O)[O-])c1 (centres undefined),4.4*,-3,-1,-3,-1
Cc1ccc(OCCn2nnc3ccccc32)cc1C,1,3,-1,13*,1
CCOc1ccc(N(C(C)C(=O)N2CCCCCC2)S(C)(=O)=O)cc1 (centres undefined),4,-2,1.5*,-3,0
CSc1nn(CCC#N)c(=O)[nH]c1=O,x,0,0,-2,1
COc1ccccc1/C=C/CN1CCC(Oc2cc(C(=O)NC3CC3)ccc2OC)CC1,0,-2,-1,3,0
Cc1ccc(OCc2nnc(N)s2)cc1,-1,2,-1,11*,1
CC1CCCCN1Cc1c(O)ccc2c(=O)c(-c3ccc(Cl)cc3)coc12 (centres undefined),1,5.8*,0,1,0
O=C(N/N=C/c1cccnc1)c1cccc(Br)c1,2,3,-1,1,1
Cc1ccccc1N=C1NC(=O)/C(=C/c2cccnc2)S1,0,4,1.9*,1,-1
CCCCCCCCN1C(=O)[C@@H](CC(=O)NCc2cccc(C(F)(F)F)c2)C[C@@]2(C(=O)OC)C1=C[C@H](C1CCCC1)O[C@@H]2C,x,0,-1,-1,0
COC(=O)C1=C(C)N(C)C(=NCc2ccccc2)NC1CCc1ccccc1 (centres undefined),x,-1,-1,1,0
CC(C)c1nnc(NC(=O)CCC(=O)NC2CCCCCC2)s1,1,0,-1,0,0
Cc1[nH]c2ccc(F)cc2c1CCN1C(=O)OC(C)(C)C1(C)O (centres undefined),7.3*,-2,0,-4,1
Cc1ccc(OCc2cc(C(=O)NCCc3cccnc3)no2)cc1C,0,0,-1,1,-1
O=c1[nH]nc(Cc2ccc(-c3ccccc3Cl)o2)c2ccccc12,0,0,1.4*,2,0
O=C(O)c1cc([N+](=O)[O-])ccc1Nc1ccccc1,4.3*,-3,-1,-3,0
COc1ccc(C(C(=O)NC(C)(C)C)n2c(=O)c(-c3ccco3)nc3ccccc32)cc1 (centres undefined),x,1,1.5*,2,-1
COc1ccc(C(C)=O)cc1CSc1nnc(Nc2c(C)cccc2C)s1,4.6*,-1,-2,-4,-1
COc1ccc(CC(=O)OCC(=O)c2ccc(F)cc2)cc1,3,2,-1,3,1
C/C(CCc1ccco1)=N\NC(=O)CNc1c(Br)cc(Br)cc1Br,6.8*,0,-1,2,0
COC(=O)c1ccc2nc(-c3ccc(F)cc3)c(Cc3cccc(F)c3)n2c1,x,-3,-1,-1,0
O=C(CN1CCN(Cc2ccccc2)CC1)N1N=CCC1c1ccccc1 (centres undefined),4.8*,-1,0,2,1
SMILES,DAX1 inh-1,hcDAF-12 act,ssDAF12 agonist,hgDAF-12 ag,DAX1 inh-2
COCC1CCCCN1C(=O)c1ccc(OC2CCN(Cc3ccccn3)CC2)cc1 (centres undefined),0,-1,-1,0,0
Cc1cc(SCCOc2ccccc2)nc(N)n1,5.1*,-2,0,7,2
CO[C@@H]1[C@H](O)CC[C@]2(O)CN(c3ccccc3)[C@](C)([C@H](O)CC=C(C)C)[C@@H]12,x,0,1,-2,1
COCC(=O)OC/C(O)=C(\C#N)c1nc2ccccc2[nH]1,4.7*,-2,-2,-4,-2
COc1cccc(-c2nnc3sc(-c4ccco4)nn23)c1,4.2*,-1,-1,2,1
CC(C)c1ccc(NC(=O)CSc2nnc(-c3ccco3)n2C)cc1,x,-3,-1,-4,0
COC(=O)c1cc(S(=O)(=O)NCC2CCN(C(=O)C(=O)c3cc4ccccc4o3)CC2)cs1,x,-3,-1,2,0
c1ccc(COc2ccc(OCCN3CCCCC3)cc2)cc1,-1,6.0*,-1,-1,0
COc1ccc(OCCSc2nnc(C)n2-c2ccccc2)cc1,0,0,-1,1,0
C/C(=N\NC1=NCCN1)c1ccc(Cl)cc1,1,0,-1,0,0
O=C(CNC(=O)c1ccccc1F)OCc1nc2ccccc2s1,1,4,0,4,0
O=C(C1CC1)N1CCC(C(O)(c2ccccc2)c2ccccc2)CC1,5.1*,-1,-1,0,0
CCOC(=O)C1CCN(C(=O)c2cc3ccc(OC)cc3[nH]2)CC1,1,3,0,2,1
CCN1CCN(c2ccc(S(=O)(=O)N3CCOCC3)cc2NC(=O)c2cccc([N+](=O)[O-])c2)CC1,1,1,1.1*,3,0
Cc1ccccc1-c1cc2nc(NCCc3ccncc3)n(C)c(=O)c2s1,x,-1,-1,-2,-1
CCOc1ccc(-c2nc(CSc3nnc(N)s3)cs2)cc1,1,3,0,12*,1
O=P(C1=C(N2CCOCC2)/C(=C\c2ccccc2)CC1)(N1CCOCC1)N1CCOCC1,0,6.5*,-2,0,-1
COc1cccc(-c2cc(C(C)=O)c3n(c2=O)CCC3)c1OC,x,-1,-2,0,1
COc1ccc(-c2nnc(SCC(=O)N3CCCC3)o2)c(OC)c1,1,2,-1,12*,1
O=c1oc(-c2ccc(O)c(O)c2)cc2cc(O)cc(O)c12,7.6*,13*,1,9,2
O=C1NCCCC1C(=O)N1CCCCC1 (centres undefined),3,-1,-1,1,0
Cc1ccc(S(=O)(=O)C2(C(=O)Nc3ccc(C(C)C)cc3)CC2)cc1,-2,-1,1.0*,8,0
O=C(Nc1ccccc1)n1ccc(-c2ccc(-n3ccnc3)cc2)n1,x,1,-1,12*,2
COCCCNC(=O)c1ccc(CN2CCc3ccccc3C2)cc1,21*,-2,-1,1,0
CCNC(=O)Nc1ccc(-n2nc(C)c(C(=O)OCC)c2C)nc1,4.8*,1,-1,-1,0
